# Most compounds without a hit are left out; they make up all but 2.9% or so of the library.
# proKLK7 act: proKLK7 zymogen activators, primary screen, biochemical, fluorescence intensity; purified proKLK7, EDANS-DABCYL substrate fluorescence; 100% is mature enzyme control, 0% vehicle; hit rate 0.9% among 370,000; activation, % at 7 µM; AID 652039, 2013;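 active means activation above the mean of all tested compounds plus 3 SD, computed per campaign excluding outliers beyond control limits, cut at about 13% in these data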
# Target sequence (P49862 whole entry, looked up): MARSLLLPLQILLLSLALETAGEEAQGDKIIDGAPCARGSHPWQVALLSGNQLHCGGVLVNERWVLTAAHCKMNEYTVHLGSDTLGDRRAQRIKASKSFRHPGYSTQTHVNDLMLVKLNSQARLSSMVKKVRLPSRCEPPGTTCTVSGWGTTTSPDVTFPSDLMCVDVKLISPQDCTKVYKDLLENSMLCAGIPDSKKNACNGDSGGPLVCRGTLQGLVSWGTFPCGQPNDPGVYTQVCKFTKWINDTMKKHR
# GAA850 FXN act: FXN promoter activators, primary screen, cell-based, luciferase luminescence, HEK293 lucGAA850 | hit rate 0.56% among 360,000 | HEK293 lucGAA850 FXN promoter luciferase reporter, 24 h; percent of 10 µM SAHA response | AID 540364, 2011 | activation, % at 6 µM;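 active means activation above the average of all compounds screened plus 3 SD, cutoff fixed separately per campaign, cut at about 7.5% in these data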;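 further: 0% = DMSO wells and 100% = 10 µM SAHA wells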
# SMARCA2 activ: SMARCA2 (BRM) function activators, primary screen, cell-based, luminescence, high throughput. AID 652017, 2013. activation, % at 9.1 µM. hit rate 1% among 370,000. MG213 cells, MMTV-luciferase reporter, dexamethasone, overnight; in the data active means activation above about 7.8%;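 further: 0% = vehicle wells and 100% = reference activator wells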
# FAS-TE inh: FAS thioesterase domain inhibitors, primary screen, biochemical, fluorescence intensity, uHTS; Fatty acid synthase (Homo sapiens), P49327; recombinant FAS-TE, OMFH fluorogenic substrate, fluorescence endpoint; inhibition, % at 15 µM; hit rate 0.67% among 360,000;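 active means compounds whose normalised, plate-corrected inhibition of enzyme fluorescence in the single-dose primary screen is 50% or more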;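 further: 0% = DMSO with enzyme and 100% = substrate without enzyme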
# KLK7 act conf: proKLK7 zymogen activators, confirmation, biochemical, fluorescence intensity, triplicate | shares compounds with proKLK7 act | purified proKLK7, EDANS-DABCYL substrate fluorescence; scaled: vehicle 0, mature enzyme 100 | activation, % at 7 µM | hit rate 68% among 3,200;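 active means activation, as change over the incubation, above the mean of all tested compounds plus 3 SD, cut at about 13% in these data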
# EDANS interfere: EDANS-DABCYL substrate optical interference, artefact control for kallikrein-7 zymogen activator project, biochemical, fluorescence intensity, high throughput. hit rate 80% among 3,200. activation, % at 7 µM. AID 686952, 2013. no enzyme, 4 h; solvent 0%, active enzyme control 100%. shares compounds with proKLK7 act;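 active means activation above the all-compound mean plus 3 SD, ignoring values outside control-based bounds, cut at about 4.8% in these data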;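 further: value is the 4 h activation minus the activation read at time zero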
# K7 EDANS ctr: EDANS fluorescence interference in dose response, no enzyme. EDANS-DABCYL peptide fluorescence interference. AID 720493. shares compounds with proKLK7 act. EC50, µM. hit rate 20% among 250;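 active means compounds that raise the fluorescence signal in this interference counterscreen, with EC50 at or below 10 µM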;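 further: intact quenched peptide substrate alone read at 355 nm excitation and 520 nm emission; signal is fluorescence gain from T0 to T4 after four hours at room temperature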
# The depositor's hits bear a star; nt = not tested or not shown.
SMILES,proKLK7 act,GAA850 FXN act,SMARCA2 activ,FAS-TE inh,KLK7 act conf,EDANS interfere,others
CCc1nn(CC(=O)NCCN2CCOCC2)c(=O)c2cc3c(OC)cccc3n12,27*,2,-1,-6,19*,28*,
O=C(COc1ccccc1)Nc1ccc(NC(=O)c2ccco2)cc1,0,1,-3,1,nt,nt,
CN1CCN(CCOC2Cc3ccccc3Sc3ccc(Cl)cc32)CC1 (centres undefined),0,3,0,2,nt,nt,
CCCCCCCCN1C(=O)[C@H](CC(=O)NCc2ccc(OC)c(OC)c2)C[C@@]2(C(=O)OCC)CCC=C12,0,nt,1,nt,nt,nt,
Cc1oc2c(CN3CCCC3)c(O)ccc2c(=O)c1Oc1ccccc1Br,83*,1,0,-7,56*,76*,
COc1cccc(Oc2c(C)oc3c(CN4CCOCC4)c(O)ccc3c2=O)c1,31*,0,-4,-7,12,23*,
CN1C(=O)c2cccc3c(S(=O)(=O)N(C)C)ccc1c23,49*,2,0,-2,66*,73*,
O=C(OC1CCCCC1)c1ccc(NC(=O)C2CCCCC2)cc1,1,2,1,26,nt,nt,
CN=Cc1sc2ccccc2c1O,0,2,-2,-6,nt,nt,
COc1cc2c3c(c1)/C(=C1/SC(NC(C)=O)=NC1=O)C(=O)N3C(C)(C)C=C2C,0,0,3,-4,nt,nt,
COc1ccc(S(=O)(=O)N(C)C[C@H]2Oc3cc(Br)ccc3S(=O)(=O)N([C@H](C)CO)C[C@H]2C)cc1,-1,6,-3,22,nt,nt,
COCCNC(=O)c1cc2cc3ccc(OC)cc3nc2o1,35*,-1,6,-2,67*,78*,
Cc1cc(NCCOCCO)n2c(nc3ccccc32)c1C#N,48*,-1,-2,-2,85*,92*,
CCCOP(=O)(c1ccc(N(C)C)cc1)C(O)c1c(Cl)cccc1Cl (centres undefined),0,4,-2,-6,nt,nt,
COCCn1c(SCc2ccc(Cl)cc2)nc2c1c(=O)[nH]c(=O)n2C,-1,5,3,-1,nt,nt,
COc1cc(-c2cc(C(=O)Nc3cc(S(=O)(=O)N4CCOCC4)ccc3C)c3ccccc3n2)cc(OC)c1OC,211*,-7,-4,26,233*,316*,
CN(C(=O)C1CCCO1)c1nnc(-c2ccncc2)s1 (centres undefined),130*,-2,-3,-4,167*,167*,
Nc1ncc(-c2ccccc2)c(-c2ccc(O)cc2O)n1,-1,4,-3,-5,nt,nt,
COc1ccc2[nH]c3c(=O)n(Cc4ccncc4)cnc3c2c1,13*,0,-1,1,7,9.8*,
CC1=C(C#N)C(c2cccnc2)C2=C(CC(C)(C)CC2=O)N1 (centres undefined),38*,1,0,-5,67*,52*,K7 EDANS ctr=>70
CCN1c2ccccc2-c2nc3ccccc3n2C1c1ccccn1 (centres undefined),21*,1,1,-2,28*,-7,K7 EDANS ctr=>70
NC(=O)COc1ccc2cc(-c3ccc(F)cc3)c(=O)oc2c1,33*,2,0,-3,-14,-63,
COc1ccc(-n2c(=O)c3ccccc3n(CC(=O)Nc3ccccc3OC)c2=O)cc1,-1,0,1,-4,nt,nt,
CCCCOc1ccc(CONS(=O)(=O)c2ccc(NC(C)=O)cc2)cc1Cl,1,0,0,31,nt,nt,
O=c1[nH]c2cc([N+](=O)[O-])ccc2c2ccccc12,0,4,-1,9,nt,nt,
O=C(O)c1cc(-c2ccccc2)nc2nc(N3CCCCC3)sc12,16*,nt,2,nt,44*,41*,
CC1CC(C)CN(C(=O)c2cc3c(=O)n4ccccc4nc3s2)C1 (centres undefined),14*,1,-2,9,14*,12*,K7 EDANS ctr=>70
COc1ccc2c(c1)CCC1(C)CC(=O)C(Br)=C21 (centres undefined),124*,3,-5,3,71*,76*,
